According to PubChem BioAssay AID1159580 (chemical genetic matrix, 2015):
Hit rate of the full screen: of about 5,500 compounds, about 2,000 (36%) were called active. Roughly 18% stayed inconclusive and do not appear here. Rule as the data show it: active = normalized growth mostly below about 0.91 (no sharp cut-off); inconclusive = no clear call, values can overlap the other calls; inactive = mostly above about 0.92. The list shows a part of the results.

Assay: chemical genetic growth profiling, strain panel (AID 1159580);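 also: tested at 20 µM; growth read once vehicle control cultures reached saturation at 30 °C; 1 = growth at the plate median or of vehicle wells; lower values mean less growth of the strain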
Conditions: S. cerevisiae deletion strains, growth OD
[1] = locus YAL013W, strain DEP1, stronger effect = lower value
[2] = locus YAL040C, strain CLN3, stronger effect = lower value
[3] = locus YCL061C, strain MRC1 (second series), stronger effect = lower value
[4] = locus YDR150W, strain NUM1, stronger effect = lower value
[5] = locus YDR363W, strain ESC2, stronger effect = lower value
[6] = locus YER002W, strain NOP16, stronger effect = lower value
[7] = locus YGR078C, strain PAC10, stronger effect = lower value
[8] = locus YMR307W, strain GAS1, stronger effect = lower value
[9] = locus YNL175C, strain NOP13, stronger effect = lower value
[10] = locus YNL197C, strain WHI3, stronger effect = lower value
[11] = locus YNL224C, strain SQS1, stronger effect = lower value
[12] = locus YNL322C, strain KRE1, stronger effect = lower value
[13] = locus YOR083W, strain WHI5 (second series), stronger effect = lower value
[14] = locus YPL055C, strain LGE1, stronger effect = lower value
[15] = locus YPL241C, strain CIN2, stronger effect = lower value
[16] = locus YJR075W, strain HOC1, stronger effect = lower value
[17] = locus YMR263W, strain SAP30, stronger effect = lower value

Measured: normalized growth

OC[C@H]1O[C@@H](n2cnc3c(N[C@H]4CC5CCC4C5)ncnc32)[C@H](O)[C@@H]1O (stereo partly drawn)
inactive: [1] 1 | [2] 1.02 | [3] 1.01 | [4] 1.01 | [5] 1 | [6] 1.02 | [7] 1.03 | locus YGR229C, strain SMI1, stronger effect = lower value 0.938 | [8] 0.999 | locus YNL128W, strain TEP1, stronger effect = lower value 0.992 | [9] 1.01 | [10] 0.994 | [11] 0.974 | [12] 1.01 | [13] 1.04 | [14] 1.03 | [15] 1.01

CCCn1c(=O)c2[nH]c(C3CCCC3)nc2n(CCCOC(=O)c2ccc(S(=O)(=O)F)cc2)c1=O
inactive: [1] 0.992 | [2] 0.987 | [3] 1.01 | [5] 0.998 | [6] 1 | [7] 1.02 | [16] 0.994 | [17] 0.999 | [9] 1.01 | [10] 1 | [11] 1.01 | [13] 0.995 | [14] 1.01

CCOC(=O)C1C(c2cccnc2)C(C(=O)OCC)C(O)(C(F)(F)F)NC1(O)C(F)(F)F (stereo not drawn)
inactive: [1] 1 | locus YBR229C, strain ROT2, stronger effect = lower value 1 | locus YCL061C, strain MRC1, stronger effect = lower value 1.02 | locus YDL101C, strain DUN1, stronger effect = lower value 1 | [4] 0.985 | locus YEL061C, strain CIN8, stronger effect = lower value 0.985 | [7] 1.01 | locus YHR030C, strain SLT2, stronger effect = lower value 1.01 | locus YHR087W, strain rtc3, stronger effect = lower value 1.01 | locus YJR043C, strain POL32, stronger effect = lower value 0.996 | [16] 1.03 | locus YKL190W, strain CNB1, stronger effect = lower value 1.01 | locus YLR039C, strain RIC1, stronger effect = lower value 1.05 | locus YLR058C, strain SHM2 (second series), stronger effect = lower value 1.01 | locus YLR085C, strain ARP6, stronger effect = lower value 1.01 | locus YLR262C, strain YPT6, stronger effect = lower value 1.02 | locus YML094W, strain GIM5, stronger effect = lower value 0.965 | locus YMR219W, strain ESC1, stronger effect = lower value 1.01 | [17] 1.04 | [8] 0.995 | locus YNL153C, strain GIM3, stronger effect = lower value 1.01 | locus YNL298W, strain CLA4 (second series), stronger effect = lower value 1 | [12] 0.994 | locus YNR030W, strain Alg12, stronger effect = lower value 1 | locus YOL006C, strain TOP1, stronger effect = lower value 0.963 | [14] 1 | [15] 1.02 | locus YPR135W, strain CTF4, stronger effect = lower value 0.982
